PubChem BioAssay AID1347088 (National Center for Advancing Translational Sciences (NCATS), 2019)
Inconclusive results are not listed. A number with no mark means an inactive call. Calls of active or inactive are those of the source. Calls follow the shape of the full dose curve.

Assay: qHTS for Inhibitors of the Functional Ribonucleoprotein Complex (vRNP) of Lymphocytic Choriomeningitis Arenaviruses (LCMV): Viability assay - Alamar blue signal for LCMV Confirmatory Screen
Details: LCMV vRNP confirmatory screen cells; series mostly up to 53.9 µM; viability change, negative = toxic: at the top concentration

Structure (SMILES)	viability change, negative = toxic	Potency
CCOC(=O)OCC/C(SC(=O)OCC)=C(\C)N(C=O)Cc1cnc(C)nc1N	0.284%	
Oc1cc(Cl)ccc1Oc1ccc(Cl)cc1Cl		44.4 µM (active)
CO/C=C(/C(=O)OC)c1ccccc1Oc1cc(Oc2ccccc2C#N)ncn1		49.8 µM (active)
CN(C)c1ccc(O)c2c1C[C@H]1C[C@H]3[C@H](N(C)C)C(=O)C(C(N)=O)=C(O)[C@@]3(O)C(=O)C1=C2O	12.4%	
Cc1cccc(-c2[nH]c(C(C)(C)C)nc2-c2ccc3c(c2)OCO3)n1		4.32 µM (active)
COc1ccc2c(c1OC)CN1CCc3cc4c(cc3C1C2)OCO4 (centres undefined)	-16.3%	
Cc1ccccc1-n1c(Cn2nc(-c3cccc(O)c3)c3c(N)ncnc32)nc2cccc(C)c2c1=O	-36.2%	
CC[C@@]1([C@@H]2O[C@@H]([C@H]3O[C@@](O)(CO)[C@H](C)C[C@H]3C)C[C@H]2C)CC[C@H]([C@]2(C)CC[C@]3(C[C@H](O)[C@@H](C)[C@@H]([C@@H](C)[C@@H](OC)[C@H](C)C(=O)O)O3)O2)O1		5.95 µM (active)
C[C@]12CC[C@@H](O)C[C@H]1CC[C@@H]1[C@H]2CC[C@]2(C)C(=O)CC[C@@H]12	-2.15%	
C=C1CC[C@@H]2[C@](C)(CO)[C@H](O)CC[C@@]2(C)[C@@H]1/C=C/C1=CCOC1=O	-3.58%	
CC(O)C(O)[C@H]1CNc2nc(N)[nH]c(=O)c2N1 (some centres undefined)	-3.99%	
O=C(Nc1ccccc1)Nc1ccc(-c2ccc(C(=O)[C@H]3CCC[C@H]3C(=O)O)cc2)cc1	-10.2%	
Cc1ccc2c(c1)C1CN(C)CCC1N2 (centres undefined)	-22.8% [at 19.4 µM]	
CCCCCC[C@H]1C(=O)O[C@H](C)[C@H](NC(=O)c2cccc(NC=O)c2O)C(=O)O[C@@H](C)[C@@H]1OC(=O)CC(C)C	-22.3%	
Fc1ccc(CNc2ncnc3ccc(F)cc23)cc1	-18.6%	
CCCCC/C(C=O)=C\c1ccccc1	-17.8%	
Cc1cnc(NC(=O)C2=C(O)c3ccccc3S(=O)(=O)N2C)s1	-23.7%	
COC(=O)c1nc(Cl)c(Cl)nc1N		6.11 µM (active)
CCc1cncnc1N1CCN(Cc2nc3ccc(C(F)(F)F)cc3[nH]2)CC1		35.2 µM (active)
Cn1cc(-c2ccncc2)c(-c2ccc(OCc3ccc4ccccc4n3)cc2)n1		38.5 µM (active)
O=C(CCCN1CCN(c2ccc(F)cc2)CC1)NC1c2ccccc2CSc2ccccc21 (centres undefined)	-20.7%	
CN1C(C(=O)Nc2ccccn2)=C(O)c2ccccc2S1(=O)=O	4.12%	
Clc1nccc2c1ccc1ccccc12	-18.9%	
Cc1ncc([N+](=O)[O-])n1CC(C)O (centres undefined)	-3.13%	
